This passage reports B-score and outcome results from PubChem BioAssay AID588676 (Johns Hopkins Ion Channel Center, 2011).

The whole screen tested about 310,000 compounds, of which about 3,900 (1.3%) were called active.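 The calls were made as follows: active = calcium-response B-score plate-corrected more than 3 library SD below zero, starting fluorescence within 5 deviations, no agonist response on first addition; inactive = the rest.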 Many of the other results were omitted from the sample, so actives are more common in it than they were. Some structures have more than one record in an assay (separate samples or runs), and their calls can disagree.

Mas-related G-protein coupled receptor member X1 (Homo sapiens), sequence (Q96LB2 whole entry, looked up): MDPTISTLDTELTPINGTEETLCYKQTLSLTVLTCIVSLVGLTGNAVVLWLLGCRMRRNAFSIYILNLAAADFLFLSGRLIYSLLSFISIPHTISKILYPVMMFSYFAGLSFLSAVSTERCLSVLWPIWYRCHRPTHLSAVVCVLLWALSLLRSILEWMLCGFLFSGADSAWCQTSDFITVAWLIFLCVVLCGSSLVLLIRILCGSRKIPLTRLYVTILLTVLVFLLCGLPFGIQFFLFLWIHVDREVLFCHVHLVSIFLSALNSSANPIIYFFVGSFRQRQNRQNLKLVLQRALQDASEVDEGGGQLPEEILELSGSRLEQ

This assay concerns the target Mas-related G-protein coupled receptor member X1 (Homo sapiens) (UniProt Q96LB2). The assay is described as follows: antagonists of human MrgX1 receptor, primary screen, HEK293 cells, Fluo-4 calcium flux (AID 588676).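 As to B-score: peak minus trough fluorescence over baseline after final BAM8-22 challenge near maximal dose.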 The conditions noted are these: Fluo-4, BAM8-22 antagonism, at 10 µM; hits give low values. A general note: Calcium flux is commonly read through the fluorescence of an indicator in the cells.
`O=C(Nc1ccc(F)c([N+](=O)[O-])c1)C1CC(=O)N(Cc2ccccc2)C1` (configuration not stated): the B-score entry is “inactive”.

Turning to `O=C(NC1CC1)C1=C[C@H](c2coc3ccccc3c2=O)C[C@H](OCCCCO)O1`, the B-score result is “inactive”.

Regarding `Cc1ccc(S(=O)(=O)n2nc(OC(=O)C(C)(C)C)cc2N)cc1`, the B-score is -8.79 (active). As for `CCn1cc(C(=O)NCCCN2CCCCCC2)c(=O)c2cc(S(=O)(=O)N3CCc4ccccc4C3)ccc21`, the B-score entry is “inactive”.

Regarding `Cc1c(C(=O)NCC(c2ccco2)N2CCCC2)oc2ccc(Cl)cc12` (configuration not stated), the B-score entry is “inactive”. On the same count and under the same terms, to `O=C(c1ccc(O)cc1)c1ccc(C(=O)O)c(C(=O)O)c1` belongs -10.2 (active); to `O=C(CN1CCSCC1)N/N=C/c1ccc(Cl)cc1`, “inactive”; to `CSc1nnc(NC(=O)c2nc(S(=O)(=O)Cc3ccc(C)cc3)ncc2Cl)s1`, “inactive”. For the compound `CN1CCN(c2ccccc2NC(=O)COc2ccc(C3CCCCC3)cc2)CC1`, the B-score result is “inactive”. In the case of `O=C(CSc1ncccn1)NC(=O)NCc1ccccc1`, the B-score is -6.78 (active). Take `NC(=O)NC(=O)C(OC(=O)CCNS(=O)(=O)c1ccccc1)c1ccccc1` (configuration not stated): the B-score result was “inactive”. Turning to `COc1cc(NC(=S)NCc2ccco2)c(OC)cc1Cl`, the B-score result was “inactive”. On the same count and under the same terms, as for `CCSc1nsc(NC(=O)Nc2cccc(C(C)=O)c2)n1`, the figure is -6.91 (active); as for `CCN1C(=O)[C@@H]2[C@@H](c3ccc(-c4ccc(OC)cc4)c(OC)c3)N3CCC[C@@]3(C(=O)OC)[C@@H]2C1=O`, “inactive”; as for `CN(C)c1ccc(C(CC(=O)O)C(=O)O)cc1` (configuration not stated), “inactive”. Regarding `O=C(NCCCN1CCCC1=O)c1cccc(S(=O)(=O)NCc2ccccc2)c1`, the B-score entry is “inactive”. Turning to `COc1ccc(C(=O)Cc2cnn(-c3ccccc3)c2)c(O)c1`, the B-score result is “inactive”. As to `Cc1cc(Nc2cc(N3CCN(C)CC3)nc(Sc3ccc(NC(=O)C4CC4)cc3)n2)n[nH]1`, the B-score was -6.92 (active).

Turning to `COc1ccc(NC(C(=O)Nc2cccc(C(C)=O)c2)c2ccccc2)cc1` (configuration not stated), the B-score result is “inactive”.

As for `O=C(COc1ccccc1F)NC1CC1`, the B-score entry is “inactive”. For `CCN(CC(=O)Nc1cc(Cl)ccc1C)C(=O)CSCc1ccc(C)cc1`, the B-score result is “inactive”. Still for that read-out and setting: to `OCC1(Cc2ccccc2C(F)(F)F)CCN(Cc2cccc3cnccc23)CC1` belongs -7.22 (active).

`CCCCc1nc2ccccc2c(=O)n1NC(=O)c1c(O)c2cccc3c2n(c1=O)CC3`: the B-score result was “inactive”.

With `Cc1ccccc1OCC(=O)Nc1nnc(S(=O)(=O)N2CCCC2)s1`, the B-score entry is “inactive”. Regarding `COc1cc(OC)cc(C(=O)NCCCn2ccnc2)c1`, the B-score entry was “inactive”.

Turning to `O=C(NCC(=O)N1CCN(c2ncc(C(F)(F)F)cc2Cl)CC1)c1ccc(Br)o1`, the B-score result was “inactive”.

As for `CCc1nnc(NC(=O)c2sc3nc(C)cc(COC)c3c2N)s1`, the B-score entry is “inactive”.

With `O=C(O)c1ccc2c(c1)C(=O)N(c1ccc(/C=C/C(=O)c3ccccc3)cc1)C2=O`, the B-score is -6.62 (active). For `O=C(NC1CCCC1)C(c1ccccn1)N(C(=O)c1csnn1)C1CCCC1` (configuration not stated), the B-score result is “inactive”. For the compound `Cc1ccc(S(=O)(=O)NC(=O)Nc2nc(-c3ccc(F)c(F)c3)cs2)cc1`, the B-score entry was “inactive”. In the case of `COc1ccc([N+](=O)[O-])cc1NC(=O)COC(=O)/C=C/c1ccco1`, the B-score was -24.1 (active). Same read-out and setting: to `CCCN(CC(=O)Nc1ccc(C(N)=O)cc1)CC(=O)Nc1ccccc1C` belongs “inactive”; to `S=C(NCCc1ccccc1)NCC1CCCO1` (configuration not stated), “inactive”. In the case of `COc1cc(OC)c(OC)cc1/C=N/Nc1ncnc2c1[nH]c1ccc(C)cc12`, the B-score result was “inactive”. Same read-out and setting: as for `FC(F)(F)c1cc(-c2ccco2)nc(NCc2ccc(Cl)cc2)n1`, the entry is “inactive”. Take `Cn1cccc1Cc1nnc(SCC(=O)NCc2ccc3c(c2)OCO3)n1CCc1ccccc1`: the B-score result was “inactive”. As for `COc1cc(/C=C2/SC(=S)N(Cc3ccccc3)C2=O)cc(OC)c1O`, the B-score was -7.51 (active). Turning to `CC(Sc1cccc[n+]1[O-])C(=O)Nc1cccc(S(=O)(=O)N2CCOCC2)c1` (configuration not stated), the B-score entry is “inactive”. Still for that read-out and setting: as for `Cc1ccc(C(=O)N/C(=C\c2ccco2)C(=O)NC2CCS(=O)(=O)C2)cc1` (configuration not stated), the entry is “inactive”. Regarding `CC(C)c1ccc2c(c1)c(SC(C)(C)C)c(CC(C)(C)C(=O)O)n2Cc1ccc(Cl)cc1`, the B-score is -4.82 (active) and the result was inactive.

Regarding `O=C(CCn1c(=S)[nH]c2cc3c(cc2c1=O)OCO3)NCc1ccc(Cl)cc1`, the B-score entry is “inactive”. On to `COC(=O)c1c(NC(=O)c2c(Cl)cnn2C)sc(C)c1C`, for which the B-score was -4.74 (active). With `O=C(CCS(=O)(=O)c1cccc2nonc12)NCCc1ccccc1Cl`, the B-score result is “inactive”.

`OC(COc1ccc2ccccc2c1)Cn1cncn1` (configuration not stated): the B-score result was “inactive”. With `COc1cccc(CNC(=O)C2CCN(S(=O)(=O)c3cccc4cccnc34)CC2)c1`, the B-score was -4.66 (active). For the compound `COc1ccc(-n2nc3c(N4CCC(C(=O)NCc5ccccc5)CC4)nnc(C)c3c2C)cc1`, the B-score entry is “inactive”. For `O=C(c1ccc(Oc2ccc(Cl)cc2)c([N+](=O)[O-])c1)N1CCCC1`, the B-score entry was “inactive”. On to `COc1ccc([N+](=O)[O-])cc1-c1nc2ccccc2nc1-c1ccccc1`, for which the B-score entry was “inactive”. With `O=C(COC(=O)Cc1c[nH]c2ccccc12)NCCc1ccccc1`, the B-score entry is “inactive”. Turning to `CCn1c(COc2cccc(OC)c2)nnc1SCC(=O)N1CCOCC1`, the B-score result was “inactive”. As to `CCc1cc(=O)oc2cc(C)cc(OC(C)C(=O)O)c12` (configuration not stated), the B-score entry is “inactive”. Same read-out and setting: to `Cc1ccc(-n2cnc3ncnc(-c4ccccc4)c32)cc1` belongs “inactive”. `CCOc1ccc(CN2CCC(n3nccc3NC(=O)C3CC3)CC2)cc1CO`: the B-score entry is “inactive”. For the compound `COc1ccccc1OCC(=O)Nc1ccccc1C(=O)NC1CC1`, the B-score result was “inactive”. For `COCC(C)NC(=O)c1ccc(Cl)c(Cl)c1` (configuration not stated), the B-score is -8.76 (active). For the compound `COc1ccc(COC(=O)c2ccc(Cl)c(S(=O)(=O)N3CCOCC3)c2)cc1F`, the B-score result was “inactive”. As to `Cc1cc(C)cc(N(CC(=O)NC2CCCC2)C(=O)CCC(=O)Nc2nccs2)c1`, the B-score entry was “inactive”. Same read-out and setting: to `CN(C)CCc1c[nH]c2ccc(Cn3cncn3)cc12` belongs “inactive”. With `Cc1ccc(S(=O)(=O)NCCSc2ccccc2)cc1[N+](=O)[O-]`, the B-score entry was “inactive”. Turning to `COc1cc(C)c(S(=O)(=O)N2CCOCC2)c(C)c1C`, the B-score entry is “inactive”. On to `COc1ccc(C)cc1NC(=O)CN(C)S(=O)(=O)c1ccc2c(c1)n(C)c(=O)c(=O)n2C`, for which the B-score entry is “inactive”. Regarding `CCOc1ccccc1OCC(=O)Nc1ccccc1C(=O)NC1CC1`, the B-score result was “inactive”. Consider `CCCCCCCCCCOC(=O)Cn1c(COc2cccc(OC)c2)[n+](C)c2ccccc21`, for which the B-score was -13.2 (active).

Take `COCCC(=O)Nc1ccc2c(c1)CN(C(=O)CCOC)CC2`: the B-score entry is “inactive”. Regarding `COc1cc(NC(=O)CN(C)S(=O)(=O)c2ccc3nc(C)sc3c2)cc(OC)c1`, the B-score entry was “inactive”. Turning to `O=C(c1cc(-c2ccccc2O)on1)N1CCCC1`, the B-score result was “inactive”. Turning to `CC(NC(=O)CNC(=O)Cc1cccc2ccccc12)c1ccc(S(N)(=O)=O)cc1` (configuration not stated), the B-score result was “inactive”. For `Cc1ccc(C(=O)COC(=O)CCN2C(=O)C3C4CC(C(Br)C4Br)C3C2=O)cc1` (configuration not stated), the B-score was -9.31 (active). In the case of `O=C(Cc1ccccc1)Nc1ccc(NC(=O)c2cccnc2)cc1`, the B-score result was “inactive”. For `CC(C)CCC(C)NC(=O)c1ccc2nccnc2c1` (configuration not stated), the B-score result was “inactive”. On the same count and under the same terms, as for `CCOc1ccc(CCNC(=O)C2CCN(c3ccc(N4CCOCC4)nn3)CC2)cc1OCC`, the entry is “inactive”. Consider `N#CC1=C(N)Oc2c(ccc3cccnc23)C1c1ccncc1` (configuration not stated), for which the B-score result was “inactive”. As for `O=C(c1ccc(Cl)cc1)N1N=C(c2ccccn2)CC1(O)C(F)(F)F` (configuration not stated), the B-score entry is “inactive”. Still for that read-out and setting: to `CCC(C)c1ccccc1N1CC(C(=O)N2CCN(S(=O)(=O)c3ccc(F)cc3)CC2)CC1=O` (configuration not stated) belongs -7.31 (active); to `CCN(CC)CCNCC(=O)Nc1ccc(Oc2ccccc2)cc1`, “inactive”; to `O=C(Cn1c(-c2cscn2)nc2ccccc21)Nc1ccc(Cl)cc1`, “inactive”.

As for `O=C(NN1C(=O)C2C3C=CC(C3)C2C1=O)c1ccco1` (configuration not stated), the B-score is -9.57 (active). With `Cc1ccc(S(=O)(=O)N2[C@@H](c3cccc(Cl)c3)C(C(=O)O)=CC[C@H]2c2ccc(Cl)c(Cl)c2)cc1`, the B-score was -6.18 (active). On the same count and under the same terms, as for `CC1CC(C)CN(C(=O)CCNC(=O)Cn2cnc3ccccc3c2=O)C1` (configuration not stated), the entry is “inactive”; as for `C/C(=N/NC(=O)CC(=O)N/N=C(\C)c1ccc([N+](=O)[O-])cc1)c1ccc([N+](=O)[O-])cc1`, “inactive”; as for `Cc1cc(C)cc(C(=O)OCC(=O)NCCNC(=O)COC(=O)c2cc(C)cc(C)c2)c1`, “inactive”.

`COc1cc(CC(=O)Nc2nc(-c3ccc(F)c(F)c3)cs2)cc(OC)c1OC`: the B-score result was “inactive”. Turning to `Clc1ccc(Nc2ccc3ccccc3n2)cc1`, the B-score result was “inactive”.

As for `COc1ccc(N2C(=O)C(CC(=O)Nc3ccccc3)N(Cc3ccc(OC)c(OC)c3)C2=O)cc1` (configuration not stated), the B-score entry is “inactive”. As for `O=C(CSc1nncn1-c1cccnc1)N1CCOCC1`, the B-score is -5.04 (active).

On to `CSc1nc2c(c(=O)[nH]1)C(c1cccc(Cl)c1Cl)CC(=O)N2` (configuration not stated), for which the B-score result is “inactive”.

Consider `CCOc1ccc(CC(=O)Nc2ccc(S(=O)(=O)Nc3cc(C)on3)cc2)cc1OCC`, for which the B-score was -7.96 (active).

As to `Cc1ccc(S(=O)(=O)NNC(=O)/C=C/c2cccc(F)c2)cc1`, the B-score entry is “inactive”. Consider `Cc1coc2c1c(C)cc1oc(=O)c(CC(=O)NCC(=O)N[C@H](C(=O)O)C(C)C)c(C)c12`, for which the B-score result is “inactive”. Consider `O=C1CSC(=S)N1c1ccc(Cl)c(Cl)c1`, for which the B-score entry was “inactive”. With `O=C(CSCc1ccc([N+](=O)[O-])cc1)NCCSCc1ccccc1`, the B-score result was “inactive”.

Regarding `CCc1ccc2nc3sc(C(=O)Nc4nnc(CC)s4)c(N)c3cc2c1`, the B-score is -7.06 (active). On to `COc1cc(C(=S)N2CCOCC2)cc(OC)c1OC(=O)c1cc([N+](=O)[O-])c(C)c([N+](=O)[O-])c1`, for which the B-score entry is “inactive”. Regarding `CC(C)(C)c1ccc(/C=C/C(=O)Nc2ncccn2)cc1`, the B-score result is “inactive”.

For `CCOC(=O)c1ccc(COC(=O)CCc2nc(-c3ccccc3)c(-c3ccccc3)o2)cc1`, the B-score entry was “inactive”. Regarding `Cc1cccc(NC(=O)COc2ccccc2C)n1`, the B-score was -4.62 (active). `COc1ccc(-c2cc(C(=O)N(C)Cc3ccc(OC)c(OC)c3OC)c3ccccc3n2)cc1OC`: the B-score entry was “inactive”. In the case of `Cc1ccc(NC(=O)Nc2cccnc2)cc1`, the B-score entry was “inactive”. For `Cc1cccc(-[n+]2c(-c3cccc(Br)c3)[nH]c3nc4ccccc4nc32)c1`, the B-score entry was “inactive”. In the case of `CC1(C)CC(N2CCN(C(c3ccccc3)c3ccccc3)CC2)=CC(=[N+]2CCCCC2)C1`, the B-score was -4.89 (active). Turning to `CCN(CC(=O)Nc1cc(Cl)ccc1C)C(=O)Cn1c(=O)cnc2ccccc21`, the B-score result was “inactive”.
